Rows were chosen to be rich in hits. Some 2% of all compounds tested hit in one or more screens of this group.
PLAP activator: activators of human placental alkaline phosphatase; P05187; 1.2% of 96,000 active; purified PLAP enzyme, luminescent substrate read-out; hits give high values; activation fold at 20 µM; in the data active means activation fold above about 2
Target sequence (P05187 whole entry, looked up): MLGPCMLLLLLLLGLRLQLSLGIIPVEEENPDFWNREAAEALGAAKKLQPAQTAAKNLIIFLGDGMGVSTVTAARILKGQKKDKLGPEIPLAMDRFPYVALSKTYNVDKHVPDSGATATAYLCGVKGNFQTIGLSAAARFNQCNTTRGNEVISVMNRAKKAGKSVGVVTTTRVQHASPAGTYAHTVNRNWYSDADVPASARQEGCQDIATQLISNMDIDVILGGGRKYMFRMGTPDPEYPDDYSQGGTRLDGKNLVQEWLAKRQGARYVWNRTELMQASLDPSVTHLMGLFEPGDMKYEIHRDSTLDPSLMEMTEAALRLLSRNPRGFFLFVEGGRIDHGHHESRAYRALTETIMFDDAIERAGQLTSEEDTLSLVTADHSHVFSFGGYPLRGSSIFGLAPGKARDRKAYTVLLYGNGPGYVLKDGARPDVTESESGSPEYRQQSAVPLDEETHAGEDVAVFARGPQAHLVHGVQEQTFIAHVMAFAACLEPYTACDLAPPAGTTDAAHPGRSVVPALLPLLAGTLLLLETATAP
F-actin modifier: cytoskeleton assembly modification; 0.18% of 91,000 active; AID 836; inhibition, % at 2 µM; HUVEC TNFa F-actin phalloidin imaging, high content;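 active means inhibition above the batch mean plus 3 SD and confirmed as a hit by visual image inspection, cut at about 30% in these data, passing the limit was not always enough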
VCAM1 TNFa inh: reduces TNF alpha induced VCAM1 expression in HUVEC; HUVEC TNFa-induced VCAM-1 immunofluorescence, high-content imaging; inhibition, % at 2 µM; 0.48% of 95,000 active; AID 802;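 active means inhibition above the batch mean plus 3 SD, with images confirmed as a hit by eye, cut at about 37% in these data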
E-sel TNF inh: TNF alpha driven E-selectin expression inhibition. HUVEC TNFa-induced E-selectin immunofluorescence, high content. inhibition, % at 2 µM. 0.71% of 120,000 active. AID 1246;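 active means inhibition above the batch mean plus 3 SD, and confirmed as a hit on visual image review, cut at about 43% in these data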
HUVEC tox TNFa: toxic to HUVEC cells under TNF alpha stimulation. cell count reduction, % at 2 µM. HUVEC TNFalpha-stimulated, Hoechst cell count, imaging. 0.17% of 93,000 active;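 active means cell count reduction exceeding the screen mean by over 5 SD, scaled to untreated wells per plate, cut at about 78% in these data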;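 further: cells counted after 24 h of TNF alpha exposure following the 1 h pretreatment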
A number is an active result; n = inactive; x = no result given.

SMILES	PLAP activator	F-actin modifier	VCAM1 TNFa inh	E-sel TNF inh	HUVEC tox TNFa
CCC1=Nc2cc(C(=O)NCCCOC)ccc2Sc2ccccc21	2	n	59.9	n	n
COC(=O)c1ccc(C2c3c(n[nH]c3C)C(=O)N2c2ccc(C)cc2)cc1 (centres undefined)	2.3	n	n	x	n
CCN(CC)S(=O)(=O)c1ccc(NC(=O)CSc2nnc(-c3ccc(F)cc3)o2)cc1	n	n	n	61.2	n
CCNc1nc(Oc2ccc(C(=O)OC)cc2)nc(N(C)C)n1	x	n	n	n	78.9
CCCCCCCCCCSc1n[nH]c(NC(C)=O)n1	2.9	n	n	x	n
CCOC(=O)Cc1nnc(NC(=O)CSc2ccc(Cl)cc2)s1	n	n	n	67	n
C=CCn1c(COc2ccc(Cl)cc2)nnc1SCC(=O)N/N=C/c1cccc(O)c1	n	66	n	n	n
CSc1nnc2n(-c3ccccc3)c(=O)c3c4c(sc3n12)CCC4	n	n	58	n	n
O=C(Nc1ccc(C(=O)O)cc1)Nc1ccc(F)cc1F	x	x	x	n	x
COc1ccc(Br)cc1CN(C)CC(=O)Nc1cc(Cl)ccc1Cl	x	x	x	89	x
CCOc1ccc(C)cc1S(=O)(=O)NC1CCCCC1	2.2	n	n	n	n
CN(C)c1ccc(NC(=O)COC(=O)Cn2nnc3ccccc32)cc1	x	x	x	88.9	x
CCOc1cc(S(=O)(=O)NC2CCCCC2)ccc1F	n	x	n	n	n
c1ccc(CNc2c3c(nc4ncnn24)CCCC3)nc1	2.5	x	x	n	x
C1CCN(Cc2nnnn2CC2CCCO2)CC1 (centres undefined)	x	x	x	n	x
O=C(CCN1C(=O)c2ccccc2C1=O)C1=NN[C@@H]2C(=O)N(c3cccc(Cl)c3)C(=O)[C@H]12	x	x	x	n	x
CCN(CC)S(=O)(=O)c1cc(C)ccc1SC	x	x	x	n	x
CCOc1cc(C(=O)NCc2nnc(SCC(=O)OC)n2C)cc(OCC)c1OCC	n	x	x	71	x
CCOC(=O)N/N=C(\C)c1ccc(OC(F)F)cc1OC(F)F	x	x	x	n	x
Cc1cccc(C)c1NC(=O)CN(C)C(=O)/C=C/c1cccs1	x	x	x	93.2	x
CCNC(=S)NNC(=O)c1cc(-c2ccccc2C)nc2ccccc12	n	n	n	n	n
O=C1S/C(=C/c2ccccc2F)C(=O)N1CCN=C1NS(=O)(=O)c2ccccc21	x	x	x	n	x
O=C(CCN1C(=O)C2C3C=CC(C3)C2C1=O)Nc1c(F)cccc1F (centres undefined)	n	n	n	n	93.8
CCOC(=O)C[n+]1c(C)sc2ccc(OC)cc21	n	n	n	65.6	n
O=C1NC(Cc2c[nH]c3ccccc23)C(=O)N1CCOc1ccccc1 (centres undefined)	n	n	n	n	n
SMILES	PLAP activator	F-actin modifier	VCAM1 TNFa inh	E-sel TNF inh	HUVEC tox TNFa
CCN(CC)c1ccc2cc(-c3nnc(-c4ccc(Br)cc4)o3)c(=O)oc2c1	x	n	n	n	n
CC1CC(=O)NN=C1c1ccc(NCCO)c([N+](=O)[O-])c1 (centres undefined)	n	n	39.7	n	n
O=C(OCc1cccc2ccccc12)c1ccc2c(=O)[nH]c(CN3CCOCC3)nc2c1	n	n	n	n	n
COC(=O)c1ccccc1NC(=O)c1cccc(NC(=O)C(C)C)c1	x	x	x	n	x
COc1ccc(CC2(C)OC(c3ccccc3)=NN2C(C)=O)cc1 (centres undefined)	x	x	x	n	x
C=CCNC(=S)NNC(=O)C(CCCC)CC(C)O (centres undefined)	x	n	n	n	n
CCN(CC)c1ccc2cc(-c3nc4ccccc4n3C)c(=O)oc2c1	n	n	70	x	n
Cc1cccc(C)c1OCC(=O)Nc1ccc(N2CCOCC2)cc1	x	x	x	n	x
N#CC1=C(N)Oc2cc(N)ccc2C1c1cccnc1 (centres undefined)	x	x	x	n	x
Cc1csc(NC(=O)CNS(=O)(=O)c2cccs2)n1	2	n	n	n	n
COc1ccc(-c2cc(C(F)(F)F)n3nc(C(=O)Nc4cc(C)on4)cc3n2)cc1OC	n	n	95.1	n	n
Cc1ccc(C)c(NC(=O)CSc2nnc([C@@H](N)Cc3ccccc3)o2)c1	n	n	n	62	n
CCc1nnc(NC(=O)CSc2nnc(-c3ccccc3NC(=O)c3ccccc3)o2)s1	n	n	n	n	n
CN1CCc2c(n(CC(O)CN3CCN(CCO)CC3)c3ccccc23)C1=O (centres undefined)	x	x	x	n	x
COc1ccc(C2C(C#N)=C(N)N(c3ccccc3C#N)C3=C2C(=O)CCC3)cc1CN1CCCC1 (centres undefined)	x	x	x	n	x
Cc1nc2ccccc2n1CC(O)COCC1CC=CCC1 (centres undefined)	n	n	n	n	96
C=C(C)c1cccc(C(C)(C)NC(=O)N2CCN(c3ccc(OC)cc3)CC2)c1	x	x	x	n	x
CCCc1cc(-c2[nH]ncc2-c2ccc(C(=O)OCC)o2)c(O)cc1O	2.1	n	n	n	n
Cc1oc(-c2cccc(Cl)c2)nc1CN1CCC(C(=O)NCCCN2CCCC2=O)CC1	n	n	n	x	n
Cn1cc(C(=O)N2CCc3ccccc32)cn1	x	x	x	n	x
COc1ccc(Oc2cn[nH]c2-c2ccc(O)cc2O)cc1	2.2	n	n	x	n
CC(=O)Cn1c(N2CCC(Cc3ccccc3)CC2)nc2c1c(=O)[nH]c(=O)n2C	n	31	n	x	n
CCN(C(=O)CSc1nc2ccccc2c(=O)n1C(C)COC)C1CCS(=O)(=O)C1 (centres undefined)	x	x	x	n	x
COC(=O)c1ccccc1NC(=O)CSc1nnnn1-c1ccc(C)cc1C	n	n	n	n	n
CCn1c(CN2CCN(c3ccc(Cl)cc3)CC2)nc2ccccc21	x	n	57.8	n	n
SMILES	PLAP activator	F-actin modifier	VCAM1 TNFa inh	E-sel TNF inh	HUVEC tox TNFa
Cc1nc2ccccc2n1CCCOc1ccccc1	x	n	62	n	88
CC(C)OC(=O)c1ccc(NC(=O)Cn2c(-c3nonc3N)nc3ccccc32)cc1	x	n	n	n	n
O=C(Nc1cccn2ncnc12)c1ccccc1	n	n	n	n	n
Cc1ccc(NC(=S)NCc2ccccc2)cc1[N+](=O)[O-]	x	x	x	n	x
Cc1cccc(NC(=O)CSc2nnc(-c3ccc(S(=O)(=O)N4CCCC4)cc3)o2)c1	2.1	n	n	n	n
COc1ccc(N2CCN(CC(=O)Nc3cc(C)on3)CC2)cc1	n	n	n	n	n
N#C/C(=C\c1cn(CCOc2ccccc2)c2ccccc12)C(=O)NCc1cccs1	x	x	x	n	x
COc1ccc(/C=C/C(=O)C23CC4CC(CC(C4)C2)C3)cc1CN1CCOCC1	x	x	x	n	x
O=C(Nc1cccc(-c2cn3ccccc3n2)c1)c1cccc(Cl)c1	n	n	n	57	n
CC(C)c1csc(CN2CCC(N3CCC(C(=O)N4CCOCC4)CC3)CC2)n1	x	x	x	n	x
Cc1ccc(-n2c(N)c(C(=O)NCc3cccnc3)sc2=S)cc1	n	n	n	n	n
O=C1CSC(c2ccccc2)N1c1nnc(C23CC4CC(CC(C4)C2)C3)s1 (centres undefined)	n	n	n	n	n
COc1cccc(/C=N/NC(=O)CCc2c(C)n[nH]c2C)c1	2.1	n	n	n	n
COC(=O)Cc1ccc(NC(=S)N2CCN(c3ccc(F)cc3)CC2)cc1	x	x	x	n	x
CCn1c(SCc2nc(CC(=O)Nc3ccccc3OC)no2)nnc1-c1cccs1	n	n	n	99.9	n
O=C(NCCC1=CCCCC1)c1ccc(=O)oc1	n	n	n	n	n
